Assay results published in PubChem BioAssay AID651551 (Sanford-Burnham Center for Chemical Genomics, 2012).

test: GAPDH versus PEG-3 reporter suppression – cell-based, luminescence, counter-screen for PEG-3 promoter inhibitor project, SAR follow-up (AID 651551); settings: HeLa PEG-Prom / GAPDH luciferase reporter, 6 or 24 h, run 2, 6 h; at 99 µM (top of the series)

| SMILES | inhibition % (higher = more inhibition) [%] |
| --- | --- |
| Cc1cc(NC(=O)c2ccccc2)n(-c2nc3ccccc3[nH]2)n1 | 15.3 |
| Cc1cc(NC(=O)c2ccccc2C(F)(F)F)n(-c2nc3ccccc3[nH]2)n1 | 91.4 |
| COc1ccc(-n2nc(C(=O)NCC(=O)Nc3cc(OC)c(OC)c(OC)c3)c3ccccc3c2=O)cc1OC | 26.1 |
| COc1ccccc1Nc1nc(-c2sc(NC(=O)c3ccco3)nc2C)cs1 | 72.7 |
| Cc1cc(NC(=O)c2ccccc2C)n(-c2nc3ccccc3[nH]2)n1 | 26.1 |
| Cc1nc(NC(=O)c2ccccc2)sc1-c1csc(Nc2ccccc2Cl)n1 | -2.1 |
| Cc1cc(NC(=O)c2cccc(C)c2C)n(-c2nc3ccccc3[nH]2)n1 | 19.1 |
| COCCCNC(=O)c1ccc(Cn2c(=O)c3ccccc3n(Cc3ccccc3C#N)c2=O)cc1 | 21.9 |
| CCCn1nc(C(=O)Nc2nc(-c3ccccn3)cs2)c2ccccc2c1=O | 64.7 |
| COc1ccc(Cl)cc1Nc1nc(-c2sc(NC(=O)c3ccccc3)nc2C)cs1 | 33.6 |
| Cc1nc(NC(=O)c2ccccc2)sc1-c1csc(Nc2ccccc2)n1 | 74.5 |
| CCn1cc(C(=O)NCc2ccco2)c(=O)c2cc(S(=O)(=O)N3CCCC3)ccc21 | 42.1 |
| COc1ccc(-n2nc(C(=O)NCC(=O)Nc3cccc(OC)c3)c3ccccc3c2=O)cc1 | 28.5 |
| O=C(Nc1nc(-c2ccccc2)cs1)c1nn(-c2ccccc2)c(=O)c2ccccc12 | 28.9 |
| CCn1nc(C(=O)Nc2nc(-c3ccccn3)cs2)c2ccccc2c1=O | 72.7 |
| CCCn1nc(C(=O)Nc2nc(-c3ccncc3)cs2)c2ccccc2c1=O | 56.1 |
| O=C(Nc1nccs1)c1nn(-c2ccccc2)c(=O)c2ccccc12 | 50.3 |
| O=C(Nc1nc2ccccc2s1)c1nn(-c2ccccc2)c(=O)c2ccccc12 | 6.36 |
| COc1ccc(-n2nc(C(=O)NCC(=O)Nc3ccc(OC)c(OC)c3)c3ccccc3c2=O)cc1 | 55.7 |
| Cc1cc(NC(=O)c2ccccc2)n(-c2nc3ccccc3n2C)n1 | 16.7 |
| Cc1nc(NC(=O)c2ccccc2)sc1-c1csc(Nc2cccc(Cl)c2C)n1 | 35.5 |
| CCCn1nc(C(=O)Nc2nc3ccccc3s2)c2ccccc2c1=O | 12.5 |
| Cc1ccc(Cl)cc1Nc1nc(-c2sc(NC(=O)c3ccco3)nc2C)cs1 | 71 |
